Screening results as filed in PubChem BioAssay.
S2 tox = cell viability loss in ATXN counter-screen; hit rate 0.49% among 400,000; S2 cells (HEK-293 line with an ATXN2-luciferase reporter) viability, CellTiter-Fluor protease fluorescence, 24 h; Potency, µM (titrated, usually from 56.7 µM), actives largely listed as cytotoxic; note: potency is the fitted concentration of half-maximal effect; nearly all actives have a fitted effect of over 40% in size
TGFb inhibitor = TGF-b pathway inhibition; hit rate 1.2% among 410,000; AID 588855; Potency, µM (top dose mostly 46.1 µM), inactives show at the highest dose activity, negative = inhibition, usual class: inhibitors; HepG2 CAGA-GFP TGF-b/SMAD3 reporter, GFP fluorescence, 18 h; TGF-beta stimulated, 500 pg/mL final; note: potency is the fitted concentration of half-maximal effect; % is set by controls: 0 for no effect and ±100 for the full control effect; nearly all actives have a fitted effect of over 65% in size
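GFP signal (ex488/em500-530) from TGF-beta-stimulated HEPG2 CAGA-GFP cells, 500 pg/mL final, 18 h at 37 degrees C in DMEM plus 1% FBS, normalized to unstimulated and DMSO-stimulated controls.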
D3 antag = blocks the human D3 dopamine receptor. P35462. D3R cells, DiscoveRx beta-arrestin luminescence, antagonist mode; stronger effect = lower value. max response, negative = inhibition, %. hit rate 2.5% among 360,000. AID 652054; in the data active = max response below about -50%; inconclusive = no clear call, values can overlap the other calls; note: % is set by controls: 0 for no effect and ±100 for the full control effect
Target sequence (P35462 whole entry, looked up): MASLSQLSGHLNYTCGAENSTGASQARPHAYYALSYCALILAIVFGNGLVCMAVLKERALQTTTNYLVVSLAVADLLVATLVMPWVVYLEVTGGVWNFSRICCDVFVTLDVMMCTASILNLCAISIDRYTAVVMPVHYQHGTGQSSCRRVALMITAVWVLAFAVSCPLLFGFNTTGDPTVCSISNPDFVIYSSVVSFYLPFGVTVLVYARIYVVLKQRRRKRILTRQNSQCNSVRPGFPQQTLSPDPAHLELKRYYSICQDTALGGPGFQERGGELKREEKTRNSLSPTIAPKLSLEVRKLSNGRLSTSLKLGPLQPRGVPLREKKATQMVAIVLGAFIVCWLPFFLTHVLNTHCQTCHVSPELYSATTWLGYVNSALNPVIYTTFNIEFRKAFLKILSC
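Cells expressing the human receptor were seeded at 1500 cells/well, incubated overnight at 37 degrees C in 5% CO2, then exposed to library compounds with dopamine controls for 90 minutes at 37 degrees C before luminescent detection.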
HepG2 tox = counter-screen for TGF-b inhibitors: cytotoxicity in HepG2 cells; HepG2 CAGA-GFP viability, ATP luminescence, 18 h; Potency, µM (highest dose often 46.1 µM), for the others: top-dose activity change, negative = cytotoxicity, most hits filed as cytotoxic; hit rate 0.76% among 410,000; note: potency is the fitted concentration of half-maximal effect
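HepG2 CAGA-GFP cells (1000/well, DMEM with 1% FBS) received compound, then TGF-beta at 500 pg/mL final, and were incubated 18 hours at 37 degrees C. Viability was read by CellTiter-Glo luminescence. Media-only wells were set as complete cell-killing and DMSO as no toxicity.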
DRD3 agonist = activates the human D3 dopamine receptor. P35462. D3R DiscoveRx beta-arrestin cells, luminescence, 90 min. max activation, %. hit rate 0.58% among 410,000; in the data active = max activation above about 30%; note: 0% is about no effect
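Agonist mode: compounds and dopamine controls were applied to plated cells for 90 min at 37 degrees C after an overnight attachment at 1500 cells/well. Luminescent read-out followed 30 - 60 minutes at room temperature with DiscoveRx detection reagent.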
ATXN2 expr inh = reduces ATXN2 reporter expression in HEK-293 cells. HEK-293 ATXN2-luciferase reporter, luminescence, 24 h. Potency, µM (top dose mostly 57 µM), without a hit: top-dose activity change, negative = inhibition, most hits filed as inhibitors. hit rate 0.72% among 360,000; note: potency is the fitted concentration of half-maximal effect; % is set by controls: 0 for no effect and ±100 for the full control effect; nearly all actives have a fitted effect of over 55% in size
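ATXN2-luciferase reporter cells (luciferase flanked by upstream and downstream ATXN2 gene portions) were treated 24 h at 37 °C with compounds at up to 57 uM. SteadyGlo luminescence gave expression; GF-AFC fluorescence gave viability.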
Numbers without * were called inactive. In the library only some 4.7% were active in any assay of this set; here they are far more common. Unless noted, calls come from the whole dose curve; as a rule, active = well fitted curve in the direction sought with a large enough effect; inconclusive = small, poorly fitted or top-dose-only effect, or another doubt; inactive = no such curve, though single readings can be large; an effect the other way counts as inactive or inconclusive.

Results for CN1CCc2c(sc3c2C(=O)NC(c2ccccc2)N3)C1 (stereo unspecified) ?
TGFb inhibitor: 4%; D3 antag: -4; HepG2 tox: -15%; DRD3 agonist: -24; ATXN2 expr inh: -3%

What do the screens show for `O=C(C[n+]1ccccc1)c1ccc(O)c(O)c1`?
TGFb inhibitor: -1%; HepG2 tox: -22%

What do the screens show for `CNCc1ccccc1OCC(=O)Nc1ccccc1`?
S2 tox: inactive; TGFb inhibitor: 15%; D3 antag: -52*; HepG2 tox: -12%; DRD3 agonist: -20; ATXN2 expr inh: 50%

Results for Cc1nc2c(-c3ccccc3)c(C)[nH]n2c(=O)c1Cc1ccc(Br)cc1 ?
TGFb inhibitor: 2.5µM*; HepG2 tox: -46%; DRD3 agonist: -5

What do the screens show for `CCOc1ccc(CNC(=O)c2ccc(-c3nc(CSc4ccc(C)cc4)c(C)o3)cc2)cc1`?
S2 tox: inactive; TGFb inhibitor: -13%; HepG2 tox: -3%; DRD3 agonist: 6; ATXN2 expr inh: 16%

Results for CCCCCCN1C[C@H](n2cc(-c3ccc(F)cc3)nn2)[C@@H](O)C[C@@H]1c1ccc(C)cc1 ?
TGFb inhibitor: inconclusive; D3 antag: -3; HepG2 tox: 11µM*; DRD3 agonist: 4; ATXN2 expr inh: inconclusive

How did COc1ccccc1N1CCN(c2ccc(=O)n(CC(=O)O)n2)CC1 do in these assays?
S2 tox: inactive; TGFb inhibitor: 0%; HepG2 tox: 5%; DRD3 agonist: 4; ATXN2 expr inh: -5%

How did Cc1ccc2c(c1)[C@@H]1CN(C)CC[C@@H]1N2S(=O)(=O)c1ccc([N+](=O)[O-])cc1 do in these assays?
S2 tox: inactive; TGFb inhibitor: -9%; D3 antag: -107*; HepG2 tox: -30%; DRD3 agonist: -14; ATXN2 expr inh: 2%

What do the screens show for `Cc1cc(NCc2ccccn2)nc2ccccc12`?
S2 tox: inactive; TGFb inhibitor: 6%; D3 antag: -19; HepG2 tox: 3%; DRD3 agonist: -6; ATXN2 expr inh: 15%

How did O=C(N[C@H]1CCC(=O)N(CCSc2ccc(Br)cc2)CC1)OCc1ccccc1 do in these assays?
S2 tox: 28µM*; TGFb inhibitor: 7.1µM*; D3 antag: -5; HepG2 tox: -37%; DRD3 agonist: -2; ATXN2 expr inh: inconclusive

What do the screens show for `O=C(c1cn(C2CCCN(Cc3cc(Cl)ccc3O)C2)nn1)N1CCCCC1` (stereo unspecified)?
S2 tox: inactive

Results for C=CC(=O)Nc1cccc(Oc2ccnc3[nH]ccc23)c1 ?
S2 tox: 8.9µM*; TGFb inhibitor: inconclusive; D3 antag: -24; HepG2 tox: 2%; DRD3 agonist: 6; ATXN2 expr inh: -33%

How did COc1ccc2c(c1)-c1nc(-n3ncc(C(=O)N(C)CCO)c3C3CC3)ncc1CC2 do in these assays?
S2 tox: inactive

Results for [O-][n+]1c2ccccc2cc2ccccc21 ?
S2 tox: inactive; TGFb inhibitor: 11µM*; D3 antag: 18; HepG2 tox: -5%; DRD3 agonist: 7; ATXN2 expr inh: inconclusive

Results for O=C(C=Cc1cccc(Cl)c1)c1ccccc1 ?
S2 tox: inactive; TGFb inhibitor: inconclusive; D3 antag: -16; HepG2 tox: 18µM*; DRD3 agonist: -2; ATXN2 expr inh: 1%
